From PubChem
PLK1 PBD block: blocks phosphopeptide binding to human PLK1 polo-box domain. P53350. Plk1 PBD binding of FITC phosphopeptide, fluorescence polarization. Potency, µM, inactives show max response, negative = inhibition, most hits filed as inhibitors. 2.8% of 360,000 active; note: potency is the fitted concentration of half-maximal effect; series mostly up to about 57 µM; % is set by controls: 0 for no effect and ±100 for the full control effect; nearly all actives have a fitted effect of over 65% in size
USP1 inh: blocks the human USP1/UAF1 deubiquitinase complex; O94782; recombinant USP1/UAF1, Ub-Rhodamine cleavage fluorescence; Potency, µM (series often up to 57.1 µM), for the others: at the top dose activity change, negative = inhibition, most hits filed as inhibitors; 0.23% of 390,000 active; AID 743255; note: potency is the fitted concentration of half-maximal effect; % is set by controls: 0 for no effect and ±100 for the full control effect; nearly all actives have a fitted effect of over 60% in size
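High-throughput fluorogenic screen: 1nM USP1/UAF1 complex, Ub-Rho substrate 150nM final, 50mM HEPES pH 7.8 with 0.5mM EDTA, 0.1 mg/ml BSA, 1mM TCEP and 0.01% Tween-20.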
GCN5L2 inh: blocks human GCN5L2 histone acetyltransferase | 0.21% of 390,000 active | Potency, µM (highest dose often 58.9 µM), inactives show top-dose activity change, negative = inhibition, usual class: inhibitors | Q92830 | GCN5L2 HAT assay, ThioGlo1 CoA-SH fluorescence; note: potency is the fitted concentration of half-maximal effect; % is set by controls: 0 for no effect and ±100 for the full control effect
Target sequence (Q92830 whole entry, looked up): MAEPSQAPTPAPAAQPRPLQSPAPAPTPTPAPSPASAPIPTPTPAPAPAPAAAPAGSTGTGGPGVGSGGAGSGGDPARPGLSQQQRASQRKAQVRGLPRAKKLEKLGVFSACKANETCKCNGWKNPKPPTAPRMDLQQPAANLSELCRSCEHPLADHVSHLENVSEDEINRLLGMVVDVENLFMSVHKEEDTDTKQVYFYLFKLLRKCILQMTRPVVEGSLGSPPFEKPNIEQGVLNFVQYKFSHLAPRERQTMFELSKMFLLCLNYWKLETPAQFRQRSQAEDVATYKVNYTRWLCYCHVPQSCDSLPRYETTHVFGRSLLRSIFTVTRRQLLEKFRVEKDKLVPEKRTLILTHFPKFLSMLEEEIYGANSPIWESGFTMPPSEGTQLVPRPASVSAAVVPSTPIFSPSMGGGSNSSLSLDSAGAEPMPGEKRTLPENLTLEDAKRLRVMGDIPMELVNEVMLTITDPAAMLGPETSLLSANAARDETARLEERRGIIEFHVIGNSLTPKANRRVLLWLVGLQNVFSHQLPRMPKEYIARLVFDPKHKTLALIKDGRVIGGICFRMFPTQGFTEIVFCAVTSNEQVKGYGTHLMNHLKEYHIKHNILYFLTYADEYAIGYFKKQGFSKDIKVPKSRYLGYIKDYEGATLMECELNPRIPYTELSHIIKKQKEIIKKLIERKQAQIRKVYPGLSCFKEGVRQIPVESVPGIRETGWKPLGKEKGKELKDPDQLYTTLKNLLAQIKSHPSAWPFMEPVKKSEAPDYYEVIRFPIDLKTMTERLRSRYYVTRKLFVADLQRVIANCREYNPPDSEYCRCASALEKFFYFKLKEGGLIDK
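Fluorescence readout, Ex340nm/Em540nm: ThioGlo1 (50uM final) reacts with free CoA thiol released as 20nM GCN5L2 acetylates H3(1-25) peptide (75uM) using acetyl-CoA (70uM). Compound and enzyme sat 15 min beforehand; 20 min room-temperature reaction.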
VDR inhibitor: vitamin D3 receptor (human) inhibition; P11473; VDR-SRC2-3 peptide fluorescence polarization, 2 h; Potency, µM, inactives show max response, negative = inhibition, usual class: inhibitors; 0.93% of 400,000 active; AID 504847; note: potency is the fitted concentration of half-maximal effect; % is set by controls: 0 for no effect and ±100 for the full control effect
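Reagent solutions, kept cold and dark, are dispensed first; compounds are then pinned in at 23 nl, plates briefly spun, and incubated 2 h at ambient temperature. Inhibition of VDR–SRC2-3 peptide binding is read by fluorescence polarization.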
TSG101-PTAP inh: blocks PTAP/TSG101 interaction to inhibit HIV-1 budding; AID 493005; 340,000 tested, under 10 active; Q99816; Fluorescence polarization, FITC-PTAP peptide / Tsg101 binding; Potency, µM (doses to about 115 µM), for inactives: at the top dose activity change, negative = inhibition, usual class: inhibitors; active = well fitted inhibition curve with a large enough effect in the main read-out, with a control signal flat, not every such curve was filed as active; inconclusive = small, poorly fitted or top-dose-only effect, or effect the other way, or a change in a side signal; inactive = no such curve, though single readings can be large or run the other way; note: potency is the fitted concentration of half-maximal effect; % of control where 0% means no effect
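Steps: Tsg101 binding domain dispensed (10 uM final), compounds pinned in DMSO, FITC-labeled PTAP-motif peptide added (50 nM final); after 20 min binding at room temperature, polarization measured.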
USP1-UAF1 confirm: blocks human USP1/UAF1 cleavage of Ub-Rhodamine | 50% of 50 active | AID 540327 | shares compounds with VDR inhibitor | Potency, µM (top dose mostly 56.8 µM), for the others: at the highest dose activity change, negative = inhibition, most hits filed as inhibitors | Ub-Rhodamine cleavage, fluorescence kinetic read
VDR confirm: confirmation of human vitamin D receptor inhibitors. shares compounds with VDR inhibitor. VDR-coactivator inhibition assay, qHTS confirmation. Potency, µM, actives largely listed as inhibitors. 89% of 840 active. AID 602199; note: potency is the fitted concentration of half-maximal effect
VDR FP fluor: confirmation of human VDR-coactivator binding inhibitors, fluorescein label | shares compounds with VDR inhibitor | VDR-coactivator binding, fluorescein fluorescence polarization | Potency, µM (titrated, usually from 57.1 µM), for inactives: at the top dose activity change, negative = inhibition, most hits filed as inhibitors | 48% of 840 active | AID 602200; note: potency is the fitted concentration of half-maximal effect
VDR bla reporter: confirmation of human vitamin D receptor inhibitors in reporter cells. shares compounds with VDR inhibitor. VDR beta-lactamase reporter cells, FRET ratio; cells co-treated with VDR agonist LG190178. Potency, µM (doses to about 46.1 µM), for inactives: at the highest dose activity change, negative = inhibition, usual class: inhibitors. 23% of 840 active; note: potency is the fitted concentration of half-maximal effect; % is set by controls: 0 for no effect and ±100 for the full control effect
VDR viability: cytotoxic in counter-screen for VDR inhibitors. shares compounds with VDR inhibitor. cytotoxicity counter-screen, cell viability, qHTS. Potency, µM (doses to about 48.3 µM), for inactives: at the top dose activity change, negative = cytotoxicity, hits mostly cytotoxic. 18% of 840 active;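 note: potency is the fitted concentration of half-maximal effect; plate controls were DMSO for no effect and high-concentration cycloheximide for full effect; nearly all actives have a fitted effect of over 75% in size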
* = called active by the depositor; i = inactive; ? = inconclusive; . = no result shown; ! = not active in a repeat. Hits are enriched below; roughly 3% of the tested compounds scored in any of these assays. Unless noted, calls come from the whole dose curve; as a rule, active = well fitted curve in the direction sought with a large enough effect; inconclusive = small, poorly fitted or top-dose-only effect, or another doubt; inactive = no such curve, though single readings can be large; an effect the other way counts as inactive or inconclusive.

SMILES | PLK1 PBD block | USP1 inh | GCN5L2 inh | VDR inhibitor | TSG101-PTAP inh | VDR confirm | VDR FP fluor | VDR bla reporter | VDR viability | others
N#CC1=C(N)N(c2ccc(Cl)cc2)C2=C(C(=O)CCC2)C1c1cc(CN2CCOCC2)cs1 (stereo unspecified) | . | -6% | 1% | -15% | . | . | . | . | .
O=C(NCc1ccco1)c1ccc2c(c1)N(Cc1ccc(F)cc1)C(=O)c1ccccc1S2(=O)=O | . | -21% | -10% | -18% | . | . | . | . | .
CCN(CC)S(=O)(=O)c1ccc(C(=O)Nc2nc3c(Cl)cc(Cl)cc3s2)cc1 | . | -32% | -16% | -4% | . | . | . | . | .
CCOC(=O)c1sc(NC(=O)C2c3ccccc3Oc3ccccc32)c(C(=O)OCC)c1C | . | 0% | ? | -7% | . | . | . | . | .
O=C1CCCC2=C1C1(O)C(=O)c3ccccc3C1(O)O2 (stereo unspecified) | -11% | -22% | -3% | ? | -7% | 2.5* | 2.2µM* | 9% | 12%
COc1ccc2c(c1OC)C(Cc1ccccc1)N1CCc3cc4c(cc3C1=C2)OCO4 (stereo unspecified) | . | . | ? | 32µM* | . | . | . | . | . | USP1-UAF1 confirm=42µM*
COCCCNC(=O)c1ccc2c3c(onc13)-c1ccccc1C2=O | 5.3µM* | 20µM* | 1% | 35µM* | ? | 3.8* | ? | ? | ?
O=C(NCCc1ccccc1)c1ccc2nc(-c3ccco3)c(-c3ccco3)nc2c1 | ? | -16% | ? | ? | 0% | 3.5* | 8.9µM* | -1% | 12%
COc1ccc(-c2cc(C)no2)cc1S(=O)(=O)NCc1cccs1 | . | -7% | -8% | 16% | . | . | . | . | .
COCCNC(=O)C(C)OC(=O)c1nsc(Cl)c1Cl (stereo unspecified) | -5% | -11% | -2% | -9% | -17% | . | . | . | .
CCOC(=O)/C(=C/c1ccc(OC(F)F)cc1)C1=Nn2c(nnc2-c2ccc(Cl)cc2)SC1 | ? | -23% | . | 8.9µM* | -5% | 3.4* | 3.5µM* | ? | 21µM*
Cc1ccc(C(c2cc(Cl)c3cccnc3c2O)N2CCN(C)CC2)cc1 (stereo unspecified) | 1.5µM* | -19% | 32µM* | 45µM* | 1% | 19* | ? | -28% | ?
CCCCCC1C(=O)N2C=C(c3ccccc3)c3ccccc3N2C1=O (stereo unspecified) | ? | -16% | . | 22µM* | 0% | 4.7* | 4µM* | 26% | 3%
O=c1[nH]c(/C=C/c2ccccc2Cl)c([N+](=O)[O-])c(=O)[nH]1 | -29% | ? | -12% | 35µM* | -3% | 19* | 11µM* | 17% | 26%
Cc1nc2sccn2c(=O)c1CCN1CCC(=C(c2ccc(F)cc2)c2ccc(F)cc2)CC1 | -6% | -29% | ? | 79µM*! | -4% | . | . | . | . | USP1-UAF1 confirm=?
Cc1ccc(OCc2nc3ccccc3n2Cc2ccccc2Cl)cc1 | . | -21% | 1% | -5% | . | . | . | . | .
c1ccc2c(c1)CCCN2Cc1nnnn1CC1CCCO1 (stereo unspecified) | -27% | -25% | 8% | 1% | ? | . | . | . | .
C[C@]12CC[C@@H]3c4ccc(O)cc4CC[C@H]3[C@@H]1C[C@H](O)C2O (stereo partly specified) | . | . | -10% | -4% | . | . | . | . | .
CN(C)c1ccc(-c2nc(-c3cc4cc(Cl)ccc4oc3=O)cs2)cc1 | . | -6% | 0% | 0% | . | . | . | . | .
COc1cccc(C(=O)C(C#N)=C(SC)SC)c1 | 15µM* | -22% | -4% | 40µM* | 0% | 11* | ? | ? | 13µM*
CC(=O)n1nnc2ccccc21 | . | . | . | -7% | . | . | . | . | .
CCOC(=O)/C(C#N)=C\c1ccc(OC)c(OC)c1 | -16% | -6% | -13% | 0% | 0% | . | . | . | .
CN(CCO)c1cc(Sc2nc3ccccc3s2)c2nonc2c1[N+](=O)[O-] | 1.9µM* | -18% | -12% | 25µM* | -8% | 6.7* | 3.5µM* | ? | 3.2µM*
CN1C(=O)C(Cl)(Cl)C(=O)c2ccccc21 | 12µM* | -5% | -10% | 4µM* | 7% | 3.4* | ? | 3% | -1%
COc1ccc(NC(=O)CSc2nc3nc(C)c(Cc4ccccc4)c(C)n3n2)cc1OC | . | 0% | 1% | 3% | . | . | . | . | .
SMILES | PLK1 PBD block | USP1 inh | GCN5L2 inh | VDR inhibitor | TSG101-PTAP inh | VDR confirm | VDR FP fluor | VDR bla reporter | VDR viability | others
Cc1ccc(C(=O)/C=C/c2ccc(F)cc2)o1 | -7% | 2% | -5% | ? | -2% | . | . | . | .
CCOC(=O)c1cc(-c2ccc(OC)cc2)nn1Cc1ccccc1 | . | -10% | -14% | -12% | . | . | . | . | .
COc1ccc(CCCc2nnc(SCC(=O)Nc3ccc(C)cc3)o2)cc1C | . | -10% | -3% | 6% | . | . | . | . | .
COc1ccc(Cl)cc1C(Nc1cccnc1)c1ccc2cccnc2c1O (stereo unspecified) | 4.2µM* | -25% | -10% | 20µM* | 0% | 21* | ? | -30% | -19%
COC(=O)N1CCC[C@@]2(CCN(C(=O)Nc3ccc(OC)cc3)C2)C1 | . | . | 4% | 0% | . | . | . | . | .
CCSc1nnc(NC(=O)c2nc(S(=O)(=O)Cc3ccc(F)cc3)ncc2Cl)s1 | ? | -18% | -9% | ? | -3% | 2.8* | 3.5µM* | 16µM* | 19µM*
COc1ccc(NC(=O)CN2C(=O)C(C)(C)c3cc(S(=O)(=O)N4CCCCC4)ccc32)cc1Cl | . | -11% | -7% | 11% | . | . | . | . | .
O=C(O)c1cccc(Nc2cc(Cl)c3nonc3c2[N+](=O)[O-])c1 | 12µM* | -26% | -9% | 13µM* | -8% | 8.4* | 20µM* | 31% | -4%
CCOC(=O)c1c(-c2ccccc2)csc1NC(=O)c1cc(-c2ccc(F)cc2)on1 | . | ? | -5% | ? | . | . | . | . | .
CC(C)c1ccc(/C=C/c2[nH]c(=O)[nH]c(=O)c2[N+](=O)[O-])cc1 | -6% | -20% | 0% | 22µM* | -5% | 3.8* | ? | ? | 29%
C=CCSc1nc2sc3c(c2c(=O)n1CC)CCc1ccccc1-3 | 3µM* | -20% | -30% | 25µM* | -2% | 2.7* | ? | 32% | -3%
